Source: PubChem BioAssay (NCATS)
Inconclusive results are not listed. The source made the active and inactive calls. The call rests on the fitted dose curve; in most records, active means well fitted inhibition curve with a large enough effect; inconclusive means small, poorly fitted or top-dose-only effect; inactive means flat fitted curve, though single readings scatter.

Key:
Experiment in all cases: qHTS profiling for inhibitors of Plasmodium falciparum proliferation (AID 504749); further: nearly all actives have a fitted effect of over 60% in size
Settings in all cases: P. falciparum in erythrocytes, SYBR Green DNA, 72 h; series mostly up to 28.7 µM
ICS = tested on: ICS
Procedure, shortened: (§1)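 Fluorescence of SYBR Green-bound parasite DNA, read at 485/535 nm, served as the growth measure. Infected erythrocytes were cultured with compound 72 h; artemisinin (0.29 uM) and DMSO wells defined the normalization range.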

JCK = tested on: JCK
Procedure, shortened: as §1

N140 = tested on: N140
Procedure, shortened: as §1

P93_24 = tested on: P93_24
Procedure, shortened: as §1

P94_40 = tested on: P94_40
Procedure, shortened: as §1

PAD = tested on: PAD
Procedure, shortened: as §1

PC15 = tested on: PC15
Procedure, shortened: as §1

PC26 = tested on: PC26
Procedure, shortened: as §1

PC49 = tested on: PC49
Procedure, shortened: as §1

SC27B = tested on: SC27B
Procedure, shortened: as §1

Measured: Potency

CC(CSC(=O)c1ccccc1)C(=O)N1C[C@@H](Sc2ccccc2)C[C@H]1C(=O)O (stereo not given in full)
inactive: all assays above

CCOc1cc(NC(C)=O)ccc1C(=O)OC
inactive: all assays above

CC(=O)Nc1ccc(OCCOCCOc2ccc(NC(C)=O)cc2)cc1
inactive: all assays above

Cc1c(C)c2c(c(C)c1OC(=O)c1cccnc1)CC[C@@](C)(CCC[C@H](C)CCC[C@H](C)CCCC(C)C)O2
inactive: all assays above

O=C(OOC(=O)c1ccccc1)c1ccccc1
inactive: all assays above

CNCc1ccccc1
inactive: all assays above

O=c1[nH]cnc2nc[nH]c12
inactive: all assays above

CC(C(=O)O)c1ccc2c(c1)Cc1cccnc1O2 (stereo not given)
inactive: all assays above

C=CCNC(N)=S
inactive: all assays above

CC(N)CCCC(C)(C)O (stereo not given)
inactive: all assays above

O=S1(=O)OC(c2ccc(O)cc2)(c2ccc(O)cc2)c2ccccc21
inactive: all assays above

OCc1ccc(Cl)cc1Cl
inactive: all assays above

NS(=O)(=O)c1cc(-c2nn[nH]n2)c(NCc2cccs2)cc1Cl
inactive: all assays above

Cc1ccc(C(C)C)c(O)c1
inactive: all assays above

Nc1ccncc1N
inactive: all assays above

CC[N+](CC)(CC(=O)Nc1c(C)cccc1C)Cc1ccccc1
inactive: all assays above

O=C(Cn1ccnc1[N+](=O)[O-])NCc1ccccc1
inactive: all assays above

C=CCSCC1Nc2cc(Cl)c(S(N)(=O)=O)cc2S(=O)(=O)N1 (stereo not given)
inactive: all assays above

Cc1c(C(=O)NCCO)[n+](=O)c2ccccc2n1[O-]
inactive: all assays above

Cc1cc(=O)[nH]c(=S)[nH]1
inactive: all assays above

O=C(O)CCC(=O)O
inactive: all assays above

Cc1cccc(C(=O)O)c1O
inactive: all assays above

CC(O)CCCCn1c(=O)c2c(ncn2C)n(C)c1=O (stereo not given)
inactive: all assays above

O=C(O)CNC(=O)c1ccccc1I
inactive: all assays above

CC[N+](C)(CC)CCOC(=O)C1c2ccccc2Oc2ccccc21
inactive: all assays above
